# Assay results from PubChem BioAssay (NCI).
# Compounds without any hit were thinned out: in the full panel of roughly 83,000, 20% have a hit.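 Method: cells in 96-well plates; compound added at one concentration; 48 h incubation; percent growth measured; values under 10 scored active.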 Values without a mark were called inactive. Active and inactive are the calls of the source.
# Assays:
# Assay in all cases: NCI-60 one-dose screen, 48 h (100 = growth as untreated, 0 = no growth, -100 = all killed)
# Conditions in all cases: 10 µM unless noted
# SK-MEL-2 melanoma = system: SK-MEL-2 melanoma
# EKVX NSCLC = system: EKVX NSCLC
# SN12C renal = system: SN12C renal
# UO-31 renal = system: UO-31 renal
# TK-10 renal = system: TK-10 renal
# ACHN renal = system: ACHN renal
# CAKI-1 renal = system: CAKI-1 renal
# A498 renal = system: A498 renal
# CCRF-CEM leukemia = system: CCRF-CEM leukemia
SMILES,growth (SK-MEL-2 melanoma),growth (EKVX NSCLC),growth (SN12C renal),growth (UO-31 renal),growth (TK-10 renal),growth (ACHN renal),growth (CAKI-1 renal),growth (A498 renal),growth (CCRF-CEM leukemia)
Cc1cc(NCc2cc(Nc3ccnc4cc(Cl)ccc34)ccc2F)nc(N2CCCC2)n1,93.5%,17.3%,35.8%,-50.9% (active),-35.8% (active),-69.2% (active),71.5%,59.2%,-22.5% (active)
Cc1ccc(S(=O)(=O)n2cc(CNc3ccc(N4CCOCC4=O)cc3)c3ccccc32)cc1,102%,98.5%,84.3%,43.3%,65.2%,46.7%,30.4%,-51.1% (active),53.5%
CCCCOc1nc2ccccc2cc1C1CNC(=O)c2ccccc2N1 (configuration not stated),15.7%,33%,44.1%,41.3%,34.3%,46.7%,42.6%,-11.2% (active),12.6%
Oc1ccc(CN2CCC(N3CCOCC3)CC2)c2cccnc12,-6.57% (active),59.4%,11.8%,14.5%,30.6%,12.8%,43.2%,71.1%,22.4%
COc1c(CCC[P+](c2ccccc2)(c2ccccc2)c2ccccc2)cc2c(c1OC)OCO2,-24.2% (active),15.6%,2.66% (active),86.6%,2.13% (active),55.6%,31.9%,-9.74% (active),29.7%
COc1cc(N=Nc2ccc(N)cc2)c(OC)cc1N=Nc1ccccc1.[Cl][Zn][Cl],112%,103%,102%,53.1%,140%,91.1%,75.1%,116%,106%
CCC(CO)Nc1nc2ccc(Cl)cc2c2ccccc12 (configuration not stated),84.1%,47.9%,71.1%,39.5%,54.3%,73.9%,40.9%,-19% (active),56.5%
Cc1cc(NCc2cc(Nc3ccnc4cc(Cl)ccc34)ccc2F)nc(N2CCSCC2)n1,47.6%,58.7%,34.9%,-10.2% (active),-58.3% (active),-81.4% (active),60.9%,45%,-10.4% (active)
COc1cc(OC)cc(C2CC(=O)Nc3c2c(C)nn3-c2nc3ccccc3[nH]2)c1 (configuration not stated),38.4%,17.7%,20%,13.1%,24.2%,19.3%,30.3%,-10.1% (active),4.69% (active)
CC(C)(C)n1cc(-c2ccnc(NCCCNS(=O)(=O)c3ccccc3)c2)c(-c2ccccc2)n1,98.7%,70.7%,78.2%,59%,94.1%,97.2%,80.9%,39.7%,42.6%
CC(=O)C(C)Cc1cc2c(cc1C)C(C)(C)CCC2(C)C (configuration not stated),94.8%,94.4%,103%,101%,100%,104%,97.6%,108%,121%
CCOc1c(C#N)nnc2c(C#N)c(NC(=O)c3ccccc3)nn12,112%,93.8%,100%,86.3%,116%,98.4%,93.7%,93.4%,102%
COC(=O)[C@]12CC[C@@H](C)[C@H](C)[C@@H]1C1=CC[C@@H]3[C@@]4(C)C(C=O)=C[C@@](C)(COC(=O)/C=C/c5ccccc5)[C@@H]4[C@H](O)C[C@@]3(C)[C@]1(C)CC2,-23.5% (active),26.9%,3.47% (active),3.64% (active),26%,-14.7% (active),15%,19.6%,16.4%
Cc1ccc(NCCN(C)C)c2c(=O)c3ccccc3sc12,71.9%,49.4%,25.1%,-30.5% (active),54.8%,3.03% (active),-20% (active),37.6%,27%
COC(=O)[C@]12CC[C@@H](C)[C@H](C)[C@@H]1C1=CC[C@@H]3[C@@]4(C)C(C=O)=C[C@@](C)(COC(=O)c5ccco5)[C@@H]4C(=O)C[C@@]3(C)[C@]1(C)CC2,-31.8% (active),38.3%,42%,29.7%,29.7%,13.4%,38.8%,65.5%,5.47% (active)
CCOC(=O)c1c(/C=C/C(=O)O)nc2ccccc2c1/C=C/c1ccccc1,47.4%,61.6%,27.1%,42.5%,65.5%,43.2%,62.3%,8.83% (active),17.1%
c1c[nH]c(CNC2CCCCC2)c1,115%,108%,107%,89.8%,120%,98.1%,96.1%,91.3%,96.6%
COC(=O)[C@]12CC[C@@H](C)[C@H](C)[C@@H]1C1=CC[C@@H]3[C@@]4(C)C(C=O)=C[C@@](C)(COC(C)=O)C4=CC[C@@]3(C)[C@]1(C)CC2,-45.1% (active),12.7%,9.9% (active),-9.5% (active),-8.72% (active),-16% (active),13.7%,14.6%,-14.7% (active)
O=c1oc2ccccc2c(Cl)c1Cl,54.7%,106%,17.9%,62.3%,94.3%,80.7%,83.4%,112%,18.9%
CCN1C(=O)N(CC)C2C1NN=c1s/c(=C\c3cccs3)c(=O)n12 (configuration not stated),42%,60.6%,29.7%,50.2%,5.35% (active),42.2%,35.4%,-12.4% (active),26.6%
CCN(CC)CCCCCCNc1cc(OC)c(Cl)c2cccnc12,92.4%,85.6%,67.7%,51.8%,85.3%,82.5%,84.6%,45.3%,84.7%
CC(=O)n1c(-c2ccc(Cl)cc2)nc2c(c1=O)C(c1ccc(Cl)cc1)c1sc3c(Cl)cccc3c1O2 (configuration not stated),7.32% (active),32.9%,-0.0627% (active),15.6%,-7.43% (active),23.4%,7.82% (active),3.79% (active),-4.47% (active)
CCN1CCN(c2cc(C)nc(NCc3cc(Nc4ccnc5cc(Cl)ccc45)ccc3F)n2)CC1,104%,59.6%,64.3%,69.1%,99.8%,34.9%,87.8%,36.2%,16.6%
CC(=O)OC[C@H]1OC(Sc2sc(C(=O)c3ccc(Br)cc3)c(N)c2-c2nc3ccccc3s2)[C@H](OC(C)=O)[C@@H](OC(C)=O)[C@@H]1OC(C)=O (some centres not stated),107%,72.7%,33%,64.6%,111%,54.9%,63.8%,87.8%,44.1%
COC(=O)[C@]12CC[C@@H](C)[C@H](C)[C@@H]1C1=CC[C@@H]3[C@@]4(C)C(C=O)=C[C@@](C)(COC(C)=O)[C@@H]4[C@H](O)C[C@@]3(C)[C@]1(C)CC2,-25.4% (active),20%,-19.3% (active),-26.2% (active),-8.86% (active),-54.3% (active),1.42% (active),28.3%,1.74% (active)
COC1=CC(=O)C[C@@H](C)[C@]12Oc1c(Cl)c(OC)cc(OC)c1C2=O,82.7%,106%,96.5%,82.7%,96.3%,99.9%,82.1%,114%,93.9%
CCN1CCN(c2nc(C)cc(NCc3cc(Nc4ccnc5cc(Cl)ccc45)ccc3F)n2)CC1,-49.7% (active),49.4%,44%,17.1%,28.9%,16.9%,68.8%,15.6%,-19.4% (active)
O=C(Nc1ccccc1)Nc1cccc(Oc2nnc(Cl)c3ccccc23)c1,9.53% (active),30%,53.7%,34.9%,25.3%,33.9%,84.4%,49.2%,47.6%
